Assay results: PubChem BioAssay (EPA / NIEHS)
Inconclusive results are not listed. Active and inactive are the calls of the source. How the source made its calls, unless noted: active means hit-call score of the fitted dose curve at least 0.9, where 1 is the maximum; inconclusive means response in the unintended direction; inactive means score below 0.9.

Legend:
[1] = ATG_TGFb_CIS: Attagene CIS-FACTORIAL HepG2 Assay for human Transforming Growth Factor (TGF) (AID 2282967; active means hit-call score of the fitted dose curve at least 0.9, where 1 is the maximum; inactive means score below 0.9); details: HepG2 Attagene CIS TGFb reporter, mRNA transcription; actives raise or lower the signal
Outline: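 Endogenous TGFB1-linked transcription factor activity read as reporter mRNA via RT-PCR and capillary electrophoresis, 24 h after dosing transiently transfected HepG2 cells. Gain or loss of signal fitted relative to DMSO.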

[2] = ATG_VDRE_CIS: Attagene CIS-FACTORIAL HepG2 Assay for human Vitamin D Receptor Element (VDRE) (AID 2282968; active means hit-call score of the fitted dose curve at least 0.9, where 1 is the maximum; inactive means score below 0.9); details: HepG2 VDRE cis-reporter transcription, actives raise or lower the signal
Outline: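 Transfected HepG2 reporter cells, chemical treatment 24 h. RNA isolated, cDNA amplified with reporter-specific primers, products analysed by capillary electrophoresis. Endpoint fitted in both directions versus DMSO.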

[3] = target: Estrogen receptor (Homo sapiens) (UniProt P03372); experiment: ATG_ERa_TRANS: Attagene TRANS-FACTORIAL HepG2 Assay for human Estrogen Receptor alpha (ERa) (AID 2282970); details: HepG2 Attagene TRANS ERa GAL4 reporter, mRNA
Sequence of Estrogen receptor (Homo sapiens) (P03372 whole entry, looked up, the tested form may be a part): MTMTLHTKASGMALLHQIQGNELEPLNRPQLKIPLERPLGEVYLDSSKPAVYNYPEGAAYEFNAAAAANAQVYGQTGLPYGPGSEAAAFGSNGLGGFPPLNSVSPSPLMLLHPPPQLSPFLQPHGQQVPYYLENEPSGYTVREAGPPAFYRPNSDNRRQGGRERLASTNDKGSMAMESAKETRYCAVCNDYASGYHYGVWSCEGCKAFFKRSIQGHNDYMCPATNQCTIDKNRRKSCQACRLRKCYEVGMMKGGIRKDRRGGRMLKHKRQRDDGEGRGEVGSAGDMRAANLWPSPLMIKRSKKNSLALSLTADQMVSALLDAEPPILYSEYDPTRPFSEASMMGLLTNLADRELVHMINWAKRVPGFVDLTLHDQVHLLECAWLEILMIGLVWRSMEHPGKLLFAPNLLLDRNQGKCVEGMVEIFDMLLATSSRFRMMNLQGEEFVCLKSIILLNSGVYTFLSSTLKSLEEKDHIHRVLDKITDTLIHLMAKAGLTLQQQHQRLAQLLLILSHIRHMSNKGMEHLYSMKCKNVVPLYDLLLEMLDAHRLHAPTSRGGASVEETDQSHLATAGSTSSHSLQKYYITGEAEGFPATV
Outline: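 Liver-derived HepG2 cells expressing chimeric nuclear receptor-Gal4 proteins from transient transfection were exposed for 24 hours. Gain of reporter mRNA signal versus DMSO, read by capillary electrophoresis of FAM-labelled PCR products, was recorded.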

[4] = target: Steroid hormone receptor ERR1 (Homo sapiens) (UniProt P11474); experiment: ATG_ERRa_TRANS: Attagene TRANS-FACTORIAL HepG2 Assay for human Estrogen-Related Receptor alpha (ERRa) (AID 2282971); details: HepG2 Attagene TRANS reporter, ERRa transactivation
Sequence of Steroid hormone receptor ERR1 (Homo sapiens) (P11474 whole entry, looked up, the tested form may be a part): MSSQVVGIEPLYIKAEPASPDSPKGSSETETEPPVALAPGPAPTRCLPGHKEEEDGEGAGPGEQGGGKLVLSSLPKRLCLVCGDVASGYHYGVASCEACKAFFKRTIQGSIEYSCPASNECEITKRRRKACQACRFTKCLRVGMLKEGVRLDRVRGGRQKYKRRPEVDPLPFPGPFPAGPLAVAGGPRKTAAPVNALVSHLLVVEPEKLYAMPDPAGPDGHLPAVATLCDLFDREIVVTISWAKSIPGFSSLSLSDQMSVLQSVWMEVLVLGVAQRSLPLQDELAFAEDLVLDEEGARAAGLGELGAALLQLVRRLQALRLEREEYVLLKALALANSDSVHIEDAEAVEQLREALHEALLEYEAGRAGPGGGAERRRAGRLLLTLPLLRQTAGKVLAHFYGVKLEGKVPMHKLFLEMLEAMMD
Outline: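 Reporter transcript induction was quantified by RT-PCR and capillary electrophoresis of FAM-labelled, HpaI-cut products after 24 h treatment of HepG2 cells carrying transiently transfected GAL4-UAS reporter units and an exogenous ERRa-Gal4 fusion; activity scored as increase over DMSO.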

[5] = target: X-box-binding protein 1 (Homo sapiens) (UniProt P17861); experiment: ATG_Xbp1_CIS: Attagene CIS-FACTORIAL HepG2 Assay for human X-box Binding Protein 1 (XBP1) (AID 2282972; active means hit-call score of the fitted dose curve at least 0.9, where 1 is the maximum; inactive means score below 0.9); details: HepG2 XBP1 cis-element reporter, Attagene multiplex; actives raise or lower the signal
Sequence of X-box-binding protein 1 (Homo sapiens) (P17861 whole entry, looked up): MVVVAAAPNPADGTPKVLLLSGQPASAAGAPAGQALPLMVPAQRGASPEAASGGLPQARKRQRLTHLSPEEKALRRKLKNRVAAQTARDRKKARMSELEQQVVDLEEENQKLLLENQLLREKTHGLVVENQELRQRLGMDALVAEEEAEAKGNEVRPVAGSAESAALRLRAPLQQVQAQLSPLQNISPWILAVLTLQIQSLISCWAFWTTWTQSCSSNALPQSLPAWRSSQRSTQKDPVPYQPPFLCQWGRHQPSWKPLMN
Outline: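 Reporter transcripts were quantified by RT-PCR with fluorescent primer extension and capillary electrophoresis after 24 h chemical exposure. Cells: transiently transfected HepG2 carrying cis-regulated reporter constructs; data fitted bidirectionally relative to DMSO.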

[6] = ATG_M_19_TRANS: Attagene TRANS-FACTORIAL HepG2 Assay for M19 Transcription Factor (Internal Marker) (AID 2282974); details: HepG2 Attagene TRANS-FACTORIAL M19 internal marker reporter
Outline: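 Using RT-PCR and capillary electrophoresis, reporter mRNA from transiently transfected human HepG2 cells was quantified following 24 h exposure; activity was fitted in the positive direction against DMSO.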

[7] = ATG_GAL4_TRANS: Attagene TRANS-FACTORIAL HepG2 Assay for GAL4 (Internal Marker) (AID 2282976); details: HepG2 Attagene TRANS GAL4 internal marker reporter
Outline: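 First, HepG2 cells were transfected with reporter units under GAL4-UAS control. Next, they were treated with chemical for 24 h. Finally, RNA was reverse-transcribed, PCR-amplified, FAM-labelled and resolved by capillary electrophoresis, with induction scored against DMSO.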

[8] = target: Estrogen-related receptor gamma (Homo sapiens) (UniProt P62508); experiment: ATG_ERRg_TRANS: Attagene TRANS-FACTORIAL HepG2 Assay for human Estrogen-Related Receptor gamma (ERRg) (AID 2282977); details: HepG2 Attagene TRANS reporter, ERRg transactivation;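 further: hits increase reporter signal over DMSO so potencies reflect activators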
Sequence of Estrogen-related receptor gamma (Homo sapiens) (P62508 whole entry, looked up, the tested form may be a part): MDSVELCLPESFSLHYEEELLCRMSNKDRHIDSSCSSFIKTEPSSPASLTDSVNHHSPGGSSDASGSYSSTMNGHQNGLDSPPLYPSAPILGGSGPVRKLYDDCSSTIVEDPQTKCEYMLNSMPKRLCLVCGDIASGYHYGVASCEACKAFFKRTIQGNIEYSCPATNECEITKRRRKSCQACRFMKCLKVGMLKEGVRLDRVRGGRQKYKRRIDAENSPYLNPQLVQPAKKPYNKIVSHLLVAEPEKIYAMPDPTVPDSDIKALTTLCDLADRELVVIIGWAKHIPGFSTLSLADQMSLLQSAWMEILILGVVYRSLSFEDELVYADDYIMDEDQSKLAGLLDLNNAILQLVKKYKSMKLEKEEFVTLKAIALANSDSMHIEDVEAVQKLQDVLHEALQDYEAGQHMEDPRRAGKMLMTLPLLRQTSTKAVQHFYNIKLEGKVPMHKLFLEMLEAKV
Outline: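 Readout: fluorescent reporter-mRNA fragments resolved by capillary electrophoresis after RT-PCR and HpaI cut. Cells: transiently transfected HepG2 carrying GAL4-UAS reporters driven by exogenous NR-Gal4 chimeras, dosed 24 h. Activity fitted upward relative to DMSO baseline.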

[9] = target: Glucocorticoid receptor (Homo sapiens) (UniProt P04150); experiment: ATG_GR_TRANS: Attagene TRANS-FACTORIAL HepG2 Assay for human Glucocorticoid Receptor (GR) (AID 2282978); details: HepG2 Attagene TRANS GR reporter, mRNA transcription;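 further: activators score as hits since higher reporter transcript over DMSO is fitted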
Sequence of Glucocorticoid receptor (Homo sapiens) (P04150 whole entry, looked up, the tested form may be a part): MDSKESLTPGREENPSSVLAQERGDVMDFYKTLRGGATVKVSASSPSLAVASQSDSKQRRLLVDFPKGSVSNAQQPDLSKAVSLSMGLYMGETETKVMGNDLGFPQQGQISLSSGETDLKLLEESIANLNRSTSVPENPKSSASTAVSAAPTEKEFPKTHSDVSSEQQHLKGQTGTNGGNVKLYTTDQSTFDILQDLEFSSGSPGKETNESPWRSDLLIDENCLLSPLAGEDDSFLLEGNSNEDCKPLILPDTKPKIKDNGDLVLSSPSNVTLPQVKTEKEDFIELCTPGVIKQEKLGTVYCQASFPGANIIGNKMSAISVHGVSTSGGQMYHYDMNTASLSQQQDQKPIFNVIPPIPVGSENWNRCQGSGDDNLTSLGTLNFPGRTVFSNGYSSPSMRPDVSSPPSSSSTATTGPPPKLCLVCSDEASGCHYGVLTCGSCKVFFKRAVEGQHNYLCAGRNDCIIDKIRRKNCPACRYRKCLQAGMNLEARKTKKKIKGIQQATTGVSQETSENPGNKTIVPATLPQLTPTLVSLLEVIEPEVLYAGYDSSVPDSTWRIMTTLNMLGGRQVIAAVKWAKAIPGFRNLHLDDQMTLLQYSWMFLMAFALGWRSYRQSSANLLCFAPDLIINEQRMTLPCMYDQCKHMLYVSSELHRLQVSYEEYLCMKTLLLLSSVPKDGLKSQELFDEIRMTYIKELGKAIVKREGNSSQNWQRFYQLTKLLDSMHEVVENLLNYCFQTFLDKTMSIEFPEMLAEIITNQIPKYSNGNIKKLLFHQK
Outline: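 Exogenous NR-GAL4 fusion activity was assessed through induced GAL4-UAS reporter transcripts in transfected human HepG2 cells, quantified after 24 h by RT-PCR and fluorescent capillary electrophoresis with DMSO as baseline.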

[10] = target: Nuclear receptor subfamily 1 group I member 3 (Homo sapiens) (UniProt Q14994); experiment: ATG_CAR_TRANS: Attagene TRANS-FACTORIAL HepG2 Assay for human Constitutive Androstane Receptor (CAR) (AID 2282969); details: HepG2 Attagene TRANS-FACTORIAL CAR reporter;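 further: activators raise reporter mRNA above DMSO so AC50 marks induction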
Sequence of Nuclear receptor subfamily 1 group I member 3 (Homo sapiens) (Q14994 whole entry, looked up, the tested form may be a part): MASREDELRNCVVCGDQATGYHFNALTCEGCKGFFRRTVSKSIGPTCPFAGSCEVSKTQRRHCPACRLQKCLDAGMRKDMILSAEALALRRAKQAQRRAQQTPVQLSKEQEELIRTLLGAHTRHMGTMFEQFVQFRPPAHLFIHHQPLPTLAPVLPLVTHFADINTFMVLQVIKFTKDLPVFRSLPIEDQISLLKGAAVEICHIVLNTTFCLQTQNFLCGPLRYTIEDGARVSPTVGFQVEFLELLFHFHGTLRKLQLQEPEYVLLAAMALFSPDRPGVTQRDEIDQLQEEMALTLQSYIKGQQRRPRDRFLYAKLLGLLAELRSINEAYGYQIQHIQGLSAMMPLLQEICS
Outline: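 Steps: transient transfection of HepG2 with multiple GAL4-UAS reporter units; 24 h compound incubation; RNA isolation, RT-PCR, 6-FAM primer extension, HpaI digest; capillary electrophoresis. Gain-of-signal relative to DMSO negative control.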

Measured: AC50

NC(=O)C(F)(F)C(F)(F)F
inactive: [1] | [2] | [3] | [4] | [5] | [6] | [7] | [8] | [9]

CCCCN(CCCC)SN(C)C(=O)Oc1cccc2c1OC(C)(C)C2
active: [3] 75.5 µM
inactive: [1] | [2] | [10] | [5] | [6] | [7] | [9]

C/C(=N\NC(=O)Nc1cc(F)cc(F)c1)c1ncccc1C(=O)O
inactive: [1] | [2] | [10] | [3] | [5] | [6] | [7] | [9]

CC1(C)CN=C(NN=C(/C=C/c2ccc(C(F)(F)F)cc2)/C=C/c2ccc(C(F)(F)F)cc2)NC1
active: [1] 11.1 µM | [3] 4.59 µM
inactive: [2] | [10] | [5] | [6] | [9]

CNC(=O)Oc1ccc(N(C)C)c(C)c1
inactive: [1] | [2] | [10] | [3] | [5] | [6] | [8]

O=c1[nH]c2ccccc2c(=O)o1
inactive: [1] | [2] | [10] | [3] | [5] | [7] | [9]

CCOC(=O)c1ccccc1C(=O)OCC
inactive: [1] | [2] | [3] | [4] | [5] | [7] | [8] | [9]

CCCN(CCC)c1c([N+](=O)[O-])cc(C(C)C)cc1[N+](=O)[O-]
inactive: [1] | [2] | [10] | [3] | [5] | [6]

CCCCN(CC)C(=O)SCCC
active: [3] 100 µM
inactive: [1] | [2] | [10] | [5] | [6] | [9]

c1ccc(OP(Oc2ccccc2)Oc2ccccc2)cc1
active: [3] 74.9 µM
inactive: [1] | [2] | [10] | [5] | [6] | [9]

CC(Cc1ccc(OCC(=O)O)cc1)NCC(O)c1csc(C(F)(F)F)n1 (centres undefined)
inactive: [1] | [2] | [10] | [5] | [6] | [7] | [8]

ClC1=C(Cl)C2(Cl)C3C(Cl)C(Cl)CC3C1(Cl)C2(Cl)Cl (centres undefined)
inactive: [1] | [10] | [5]
active: [2] 3.76 µM | [3] 13.4 µM | [9] 100 µM

FC(F)(F)c1ccc(Cl)cc1
inactive: [1] | [2] | [10] | [5] | [7] | [9]

CCCCCCCc1ccc(O)cc1
inactive: [1] | [2] | [10] | [5] | [6] | [7] | [9]

Nc1ccc(Sc2ccc(N)cc2)cc1
active: [2] 62.9 µM | [3] 7.99 µM
inactive: [1] | [10] | [4] | [5] | [6] | [9]

O=C(O)C(F)(OC(F)(F)C(F)(F)C(F)(F)F)C(F)(F)F (centres undefined)
inactive: [1] | [10] | [3] | [4] | [5] | [6] | [7] | [8] | [9]

CCCCc1ccc(O)cc1
inactive: [1] | [10] | [5] | [6] | [7] | [9]
active: [3] 4.66 µM

c1nc[nH]n1
inactive: [1] | [10] | [5]
active: [3] 24.8 µM

c1ccc2c(c1)sc1ccccc12
active: [3] 63.7 µM
inactive: [1] | [10] | [4] | [5] | [6] | [9]

CCOP(=S)(OCC)SCn1nnc2ccccc2c1=O
inactive: [1] | [10] | [4] | [5] | [6] | [8] | [9]
active: [3] 3.08 µM

c1ccc2c(c1)Nc1ccccc1S2
active: [3] 11.7 µM
inactive: [1] | [10] | [4] | [5] | [6] | [7] | [8]

Cc1cc(C)c(C(=O)P(=O)(c2ccccc2)c2ccccc2)c(C)c1
inactive: [1] | [9]
active: [2] 0.54 µM | [3] 25.5 µM | [5] 53.4 µM

Oc1ccc(I)cc1
inactive: [1] | [2] | [5] | [6] | [9]
active: [3] 19.7 µM

OCC(F)(F)OC(F)(F)C(F)(F)OC(F)(F)CO
active: [3] 9.78 µM
inactive: [1] | [2] | [5] | [9]

COP(=O)(CCC(=O)NCO)OC
inactive: [1] | [2] | [4] | [5] | [8] | [9]

CN(C)C(=O)Cl
inactive: [1] | [2] | [4] | [5] | [8] | [9]
